Laboratory results published in PubChem BioAssay (NCI).
“And” between values parts separate entries of the source, which are not always exact repeats. Equal entries are not always repeated. The panel holds about 83,000 compounds, 20% with a hit somewhere; the sample as a whole holds those more often.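 96-well plates, one dose, 48 hours. Percent growth reported; active if below 10.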 The source made the active and inactive calls.

The molecules below were run on TK-10 renal (assay: NCI-60 one-dose screen, 48 h (100 = growth as untreated, 0 = no growth, -100 = all killed)). Details: 0.01 µM.
Protocol: Growth inhibition of the TK-10 human tumor cell line is measured as a screen for anti-cancer activity. Cells are grown in 96 well plates and exposed to the test compound for 48 hours. Compounds are tested at a single concentration, which is 10^-5 M for most compounds. The reported endpoint is percent growth (GI% or GIPRCNT), where numbers from 0 - 100% represent growth inhibition, and numbers from -100% - 0 represent cell death. For example, a value of 40 represents 60% growth inhibition. A value of 0 means no net growth occurred over the course of the experiment. A value of -40 indicates 40% of cells at the beginning of the experiment died by the end of the experiment. A value of -100 means all cells are dead at the end of the experiment.
NCI-60 Human Tumor Cell Lines Screen was performed using the standard one-dose NCI protocol, which is described in more detail at https://dtp.cancer.gov/discovery_development/nci-60/default.htm.
Compounds with GIPRCNT values below 10 were considered active. Activity score was based on GIPRCNT using the following formula: […]
Score is 0 for GIPRCNT values of 100 or above, 50 for GIPRCNT values of 0, and 100 for GIPRCNT values of -100.

| SMILES | growth |
| --- | --- |
| CC(=O)O[C@H]1C(=O)[C@@]2(C)[C@H]([C@H](OC(=O)c3ccccc3)[C@]3(O)C[C@H](OC(=O)[C@H](O)[C@@H](NC(=O)c4ccccc4)c4ccccc4)C(C)=C1C3(C)C)[C@]1(OC(C)=O)CO[C@@H]1C[C@@H]2O | 87.7% (inactive) |

Same assay, conditions: 2.5 µM

| SMILES | growth |
| --- | --- |
| CC(=O)O[C@H]1C(=O)[C@@]2(C)[C@H]([C@H](OC(=O)c3ccccc3)[C@]3(O)C[C@H](OC(=O)[C@H](O)[C@@H](NC(=O)c4ccccc4)c4ccccc4)C(C)=C1C3(C)C)[C@]1(OC(C)=O)CO[C@@H]1C[C@@H]2O | 44.7% (inactive) |

Same assay, conditions: 5 µM

| SMILES | growth |
| --- | --- |
| CC(=O)O[C@H]1C(=O)[C@@]2(C)[C@H]([C@H](OC(=O)c3ccccc3)[C@]3(O)C[C@H](OC(=O)[C@H](O)[C@@H](NC(=O)c4ccccc4)c4ccccc4)C(C)=C1C3(C)C)[C@]1(OC(C)=O)CO[C@@H]1C[C@@H]2O | 46.1% (inactive) |

Same assay, conditions: 10 µM

| SMILES | growth |
| --- | --- |
| O=C1C=CC(=O)N1c1ccc(N2C(=O)C=CC2=O)cc1 | 92% (inactive) |
| CN(C)c1ccc(/C=C/c2ccnc3ccccc23)cc1N | 74.7% (inactive) |
| NCc1c(O)ccc2ccccc12 | 108% (inactive) |
| Cn1c2nc3ccccc3c-2nc2ccccc21 | 113% (inactive) and 109% (inactive) |
| CN(CC(=O)O)c1ccc(/C=C/c2ccnc3ccccc23)cc1 | 98.7% (inactive) |
| COc1cccc(C(c2cc3c(cc2O)OCO3)N2CCOCC2)c1OC (stereo not given) | 101% (inactive) |
| Nc1nc(N)c2cc(Sc3ccc4ccccc4c3)ccc2n1 | 49.5% (inactive) |
| O=C(NC(=S)Nc1ccccn1)c1ccccc1 | 125% (inactive) |
| C=C1N(C)c2ccc(Cl)cc2C1(C)C | 83.8% (inactive) |
| CC(=O)O[C@H]1C(=O)[C@@]2(C)[C@H]([C@H](OC(=O)c3ccccc3)[C@]3(O)C[C@H](OC(=O)[C@H](O)[C@@H](NC(=O)c4ccccc4)c4ccccc4)C(C)=C1C3(C)C)[C@]1(OC(C)=O)CO[C@@H]1C[C@@H]2O | 18.4% (inactive) and 43.6% (inactive) |
| O=c1[nH]cc(/C=N\Nc2ccccc2)c(=O)[nH]1 | 78% (inactive) |
| CCOC(=O)[C@]1(Br)CC[C@@]1(Br)C(=O)OCC | 95.9% (inactive) |
| COc1ccc2oc(-c3ccc(Cl)cc3)c(N3CCN(C)CC3)c2c1 | -1.47% (active) |
| Cc1c(-c2ccccc2)[nH]c2ccccc12 | 119% (inactive) |
| Cc1cc(C)c(N2C(=O)CC(Sc3ccccc3N)C2=O)c(C)c1 (stereo not given) | 123% (inactive) |
| CCC(C)(c1ccc(O)c(C)c1)c1ccc(O)c(C)c1 | 249% (inactive) |
| Cc1cc(Cl)ccc1NC(=O)/C(Cl)=C1/Sc2ccccc2NC1=O | 146% (inactive) |

| SMILES | growth |
| --- | --- |
| O=C(CNS(=O)(=O)Cc1ccccc1)NNc1ccccc1 | 90.6% (inactive) |
| CC[C@@]1(OC(=O)CN(C)C)C(=O)OCc2c1cc1n(c2=O)Cc2cc3c(N)cccc3nc2-1 | 20.1% (inactive) |
| O=[N+]([O-])c1cc(S(=O)(=O)Nc2ccccc2)ccc1Cl | 99.1% (inactive) |
| S=C1SCN(CCc2ccccc2)CN1CCc1ccccc1 | 82.1% (inactive) |
| ClCCn1c(CCl)nc2ccc(Cl)cc21 | -30.6% (active) |
| O=C1C(Cl)=C(Cl)C(Cl)(Cl)C(Cl)C1(Cl)Cl (stereo not given) | 98.9% (inactive) |
| Cc1cc(N=C2C=CC(=[N+](C)C)C=C2)c(N)cc1N | 106% (inactive) |
| O=C1c2ccccc2CCC1(Br)Br | -11% (active) |
| O=S(=O)(c1cc(Cl)ccc1O)c1cc(Cl)ccc1O | 87.5% (inactive) |
| Cn1ncc2cc3c(Nc4ccc(Cl)cc4)cccc3nc21 | 92.9% (inactive) |
| COc1cc(N)ccc1Nc1c2ccccc2nc2ccccc12 | 88.3% (inactive) |
| COc1ccc(C(C#N)=C2C=CC(=NO)C=C2)cc1 | 12.9% (inactive) |
| O=Nc1ccc(Nc2ccccc2)cc1 | 116% (inactive) |
| N#CC(=C1C=CC(=NO)C=C1)c1ccccc1 | 27.2% (inactive) |
| CN(C)CCNc1cccc2sc3ccc(O)cc3c(=O)c12 | 58% (inactive) |
| S=P(N1CC1)(N1CC1)N1CC1 | 115% (inactive) and 111% (inactive) |
| CC1CCC2(C(=O)O)CCC3(C)C(=CCC4C5(C)CC(O)C(O)C(C)(CO)C5C(O)CC43C)C2C1C (stereo not given) | 108% (inactive) |

Same assay, conditions: 100 µM

| SMILES | growth |
| --- | --- |
| Clc1c(Cl)c(Cl)c2c(nnn2C2CCCO2)c1Cl (stereo not given) | -9.89% (active) and -74.8% (active) |
| COc1cc2c(cc1C[N+](C)(C)CSc1ccccc1)-c1ccccc1CC2 | -93.9% (active) and -97.7% (active) |
| S=P(N1CC1)(N1CC1)N1CC1 | 98.8% (inactive) |
